Measurements: the supplement of paper PMC10849652
Of roughly 7,900 targets only a part is listed; those with a hit were picked by preference. About 0.6% of all pairs of compound and target were hits.

Assays:
Assay in all cases: log2 fold change, soluble protein after heating vs DMSO (PISA); higher = thermal stabilisation; K562 cells, 10 uM, 30 min; active = over 0.2 and 3.5 SD of the protein, either way, in both replicates (recomputed)
IRAK-1-4 Inhibitor I = compound: C1COCCN1CCN2C3=CC=CC=C3N=C2NC(=O)C4=CC(=CC=C4)[N+](=O)[O-] [IRAK-1-4 Inhibitor I]
Summary of the method: (§1)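 K562 cells at 2×10^6 cells/mL were treated for 30 min with 10 μM compound, and aliquots were heated for 3 min over 48°C-58°C before pooling. Extraction used PBS with 0.5% NP-40 at 4°C, and soluble protein was the supernatant after 21,000xg for 90 min, measured by TMTpro 16plex LC-MS/MS with channel sums equalised. Thermal stability values, relative to control samples and from duplicates, are log2 fold changes.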

ibrutinib = compound: C=CC(=O)N1CCC[C@@H](n2nc(-c3ccc(Oc4ccccc4)cc3)c3c(N)ncnc32)C1 [ibrutinib]
Summary of the method: as §1

[1] = compound: CC(=O)c1cnc2ccc(-c3cc(Cl)c(O)c(Cl)c3)nc2c1N[C@H]1CC[C@H](CN(C)C)CC1
Summary of the method: as §1

ralimetinib = compound: CC(C)(C)Cn1c(N)nc2ccc(-c3[nH]c(C(C)(C)C)nc3-c3ccc(F)cc3)nc21 [ralimetinib]
Summary of the method: as §1

[2] = compound: CC(C)(O)CC(=O)NCCn1ccc2ncnc(Nc3ccc(Oc4cccc(C(F)(F)F)c4)c(Cl)c3)c21
Summary of the method: as §1

[3] = compound: CC(C)C1=C2N=C(C=C(N2N=C1)NCC3=CC=CC=C3)NCCCCCCN
Summary of the method: as §1

[4] = compound: CC(C)C[C@@H](C=O)NC(=O)[C@H](CC(C)C)NC(=O)[C@H](CC(C)C)NC(=O)OCc1ccccc1
Summary of the method: as §1

pinometostat = compound: CC(C)N(C[C@H]1O[C@@H](n2cnc3c(N)ncnc32)[C@H](O)[C@@H]1O)[C@H]1C[C@@H](CCc2nc3cc(C(C)(C)C)ccc3[nH]2)C1 [pinometostat]
Summary of the method: as §1

[5] = compound: CC1=C(C(CC(=O)N1)C2=CC=C(C=C2)C(F)(F)F)C(=O)NC3=C(C=C4C(=C3)C=NN4)F
Summary of the method: as §1

[6] = compound: CC1=C(C2=C(C=C1)C(=O)C3=CC=CC=C3N2CCCN)C
Summary of the method: as §1

[7] = compound: CC1=C(C=C(C=C1)NC(=O)C2=CC(=CC=C2)C(C)(C)C#N)NC3=CC4=C(C=C3)N=CN(C4=O)C
Summary of the method: as §1

[8] = compound: CC1=C(C=C(C=C1)NC(=O)C2=CC(=CC=C2)N(C)C)NC(=O)C3=CC=C(C=C3)O
Summary of the method: as §1

[9] = compound: CC1=CC=C(C=C1)SC2=C3C=C(SC3=CN=C2)C(=O)N
Summary of the method: as §1

[10] = compound: CC1=NC(=CC=C1)C2=C(N=C(N2)C(C)(C)C)C3=CC4=NC=CN=C4C=C3
Summary of the method: as §1

Nexturastat A = compound: CCCCN(Cc1ccc(C(=O)NO)cc1)C(=O)Nc1ccccc1 [Nexturastat A]
Summary of the method: as §1

vemurafenib = compound: CCCS(=O)(=O)Nc1ccc(F)c(C(=O)c2c[nH]c3ncc(-c4ccc(Cl)cc4)cc23)c1F [vemurafenib]
Summary of the method: as §1

[11] = compound: CCCS(=O)(=O)Nc1ccc(F)c(C(=O)c2c[nH]c3ncc(Cl)cc23)c1F
Summary of the method: as §1

[12] = compound: CCCc1cc(C)[nH]c(=O)c1CNC(=O)c1cc(-c2ccnc(N3CCN(C)CC3)c2)cc2c1cnn2C(C)C
Summary of the method: as §1

givinostat = compound: CCN(CC)Cc1ccc2cc(COC(=O)Nc3ccc(C(=O)NO)cc3)ccc2c1 [givinostat]
Summary of the method: as §1

barasertib = compound: CCN(CCCOc1ccc2c(Nc3cc(CC(=O)Nc4cccc(F)c4)[nH]n3)ncnc2c1)CCOP(=O)(O)O [barasertib]
Summary of the method: as §1

Measured: log2 fold change

GPKOW (UniProt Q92917)
UniProt Q92917, sequence (Q92917 whole entry, looked up): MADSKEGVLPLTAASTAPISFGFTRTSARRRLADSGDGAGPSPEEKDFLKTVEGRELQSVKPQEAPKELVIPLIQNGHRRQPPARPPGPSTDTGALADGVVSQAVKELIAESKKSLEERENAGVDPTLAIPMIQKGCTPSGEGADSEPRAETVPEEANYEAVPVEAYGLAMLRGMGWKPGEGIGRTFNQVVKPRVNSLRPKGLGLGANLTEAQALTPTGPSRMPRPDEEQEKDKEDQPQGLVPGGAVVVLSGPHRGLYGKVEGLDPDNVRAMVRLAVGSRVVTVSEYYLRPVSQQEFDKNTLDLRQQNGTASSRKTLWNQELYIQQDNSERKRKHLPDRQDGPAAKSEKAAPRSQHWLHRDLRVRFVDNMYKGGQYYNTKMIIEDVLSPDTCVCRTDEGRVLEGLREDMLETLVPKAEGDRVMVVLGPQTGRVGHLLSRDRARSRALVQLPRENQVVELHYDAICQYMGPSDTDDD
inactive: IRAK-1-4 Inhibitor I -0.016 | ibrutinib -0.005 | [1] -0.172 | ralimetinib -0.08 | [2] -0.026 | [3] -0.184 | [4] 0.006 | pinometostat 0.047 | [5] -0.034 | [6] 0.056 | [7] 0.053 | [8] -0.033 | [9] 0.062 | [10] 0.055 | Nexturastat A -0.106 | vemurafenib 0.009 | [11] 0.07 | [12] -0.058 | givinostat 0.084 | barasertib 0.027

HAX1 (UniProt O00165)
UniProt O00165, sequence (O00165 whole entry, looked up): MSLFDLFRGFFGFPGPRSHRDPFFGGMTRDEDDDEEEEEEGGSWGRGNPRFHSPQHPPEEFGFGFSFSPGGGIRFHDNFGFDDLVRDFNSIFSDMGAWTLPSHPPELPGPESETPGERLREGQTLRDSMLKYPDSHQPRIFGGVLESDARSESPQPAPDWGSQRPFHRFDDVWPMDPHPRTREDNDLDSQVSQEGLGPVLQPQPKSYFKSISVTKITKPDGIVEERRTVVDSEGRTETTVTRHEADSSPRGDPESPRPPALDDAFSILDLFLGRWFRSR
inactive: IRAK-1-4 Inhibitor I -0.017 | ibrutinib -0.036 | [1] -0.07 | ralimetinib 0.026 | [2] -0.156 | [4] 0.045 | pinometostat 0.107 | [5] 0.047 | [6] 0.065 | [7] -0.018 | [8] -0.101 | [9] 0.03 | [10] -0.058 | Nexturastat A 0.066 | vemurafenib -0.012 | [11] 0.082 | [12] 0.045 | givinostat 0.009 | barasertib 0.046
active: [3] -0.498

HNRNPUL2 (UniProt Q1KMD3)
UniProt Q1KMD3, sequence (Q1KMD3 whole entry, looked up): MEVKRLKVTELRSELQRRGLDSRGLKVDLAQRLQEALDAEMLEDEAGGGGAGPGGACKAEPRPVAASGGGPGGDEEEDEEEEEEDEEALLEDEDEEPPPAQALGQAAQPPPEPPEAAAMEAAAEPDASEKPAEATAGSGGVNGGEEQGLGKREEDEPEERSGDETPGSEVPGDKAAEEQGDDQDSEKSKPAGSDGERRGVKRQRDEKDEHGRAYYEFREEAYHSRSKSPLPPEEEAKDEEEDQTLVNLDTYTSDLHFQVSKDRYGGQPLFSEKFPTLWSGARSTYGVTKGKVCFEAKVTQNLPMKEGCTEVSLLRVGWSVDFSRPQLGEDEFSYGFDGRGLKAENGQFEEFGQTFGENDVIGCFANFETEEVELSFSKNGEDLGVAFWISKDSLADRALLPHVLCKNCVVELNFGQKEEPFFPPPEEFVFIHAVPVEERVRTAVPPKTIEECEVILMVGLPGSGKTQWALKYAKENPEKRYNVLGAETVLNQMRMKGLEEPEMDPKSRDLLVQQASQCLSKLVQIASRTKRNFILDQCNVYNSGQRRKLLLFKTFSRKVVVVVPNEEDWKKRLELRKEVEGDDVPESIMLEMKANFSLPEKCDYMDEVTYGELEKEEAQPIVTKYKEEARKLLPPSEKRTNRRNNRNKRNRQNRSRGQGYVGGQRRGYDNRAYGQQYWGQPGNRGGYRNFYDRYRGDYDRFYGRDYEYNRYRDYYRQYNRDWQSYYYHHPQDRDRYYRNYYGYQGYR
inactive: IRAK-1-4 Inhibitor I -0.033 | ibrutinib -0.022 | [1] -0.014 | ralimetinib -0.033 | [2] 0.024 | [3] 0.117 | [4] 0.054 | pinometostat 0.107 | [5] -0.009 | [6] 0.023 | [7] 0.009 | [8] 0.008 | [9] -0.074 | [10] -0.032 | Nexturastat A 0.109 | vemurafenib -0.047 | [11] -0.027 | [12] -0.002 | givinostat 0.047 | barasertib -0.027

IDH3A (UniProt P50213)
inactive: IRAK-1-4 Inhibitor I 0.033 | ibrutinib 0.021 | [1] -0.008 | ralimetinib -0.085 | [2] -0.044 | [3] 0.034 | [4] 0 | pinometostat -0.029 | [5] 0.008 | [6] 0.015 | [7] -0.029 | [8] -0.003 | [9] 0.031 | [10] 0.015 | Nexturastat A -0.084 | vemurafenib 0.009 | [11] -0.009 | [12] -0.014 | givinostat -0.06 | barasertib -0.006

HMGN1 (UniProt P05114)
UniProt P05114, sequence (P05114 whole entry, looked up): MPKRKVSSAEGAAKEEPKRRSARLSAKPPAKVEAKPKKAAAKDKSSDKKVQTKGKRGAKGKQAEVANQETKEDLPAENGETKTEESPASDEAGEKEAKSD
active: [6] 0.294
inactive: IRAK-1-4 Inhibitor I -0.006 | ibrutinib 0.049 | [1] 0.064 | ralimetinib 0.032 | [2] 0.166 | [3] 0.148 | [4] 0.042 | pinometostat -0.022 | [5] 0.014 | [7] 0.056 | [8] 0.027 | [9] -0.048 | [10] 0.078 | Nexturastat A -0.017 | vemurafenib 0.004 | [11] -0.064 | [12] -0.033 | givinostat -0.119 | barasertib -0.06

GMEB1 (UniProt Q9Y692)
UniProt Q9Y692, sequence (Q9Y692 whole entry, looked up): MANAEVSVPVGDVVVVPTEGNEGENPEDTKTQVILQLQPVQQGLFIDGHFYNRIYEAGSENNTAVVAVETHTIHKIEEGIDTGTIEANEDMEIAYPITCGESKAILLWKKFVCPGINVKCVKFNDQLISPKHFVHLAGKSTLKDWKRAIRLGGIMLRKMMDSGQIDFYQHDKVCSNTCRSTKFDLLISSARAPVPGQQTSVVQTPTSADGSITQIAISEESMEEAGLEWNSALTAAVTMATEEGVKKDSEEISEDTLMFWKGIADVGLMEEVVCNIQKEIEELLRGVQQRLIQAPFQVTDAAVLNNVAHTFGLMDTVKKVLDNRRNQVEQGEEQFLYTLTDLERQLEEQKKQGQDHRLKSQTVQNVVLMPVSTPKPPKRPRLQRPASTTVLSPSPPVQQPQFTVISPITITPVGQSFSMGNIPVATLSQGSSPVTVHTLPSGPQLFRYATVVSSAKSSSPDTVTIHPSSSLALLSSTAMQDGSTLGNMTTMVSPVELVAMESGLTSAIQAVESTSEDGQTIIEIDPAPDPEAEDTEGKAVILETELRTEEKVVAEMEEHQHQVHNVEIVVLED
inactive: IRAK-1-4 Inhibitor I -0.033 | ibrutinib -0.031 | [1] -0.021 | ralimetinib 0.01 | [2] -0.039 | [3] -0.044 | [4] -0.031 | pinometostat 0.022 | [5] 0.011 | [7] 0.088 | [8] 0.041 | [9] 0.04 | [10] 0.014 | Nexturastat A -0.041 | vemurafenib -0.048 | [11] 0.154 | [12] 0.047 | givinostat 0.058 | barasertib 0.008
active: [6] -0.297

GTF2A2 (UniProt P52657)
UniProt P52657, sequence (P52657 whole entry, looked up): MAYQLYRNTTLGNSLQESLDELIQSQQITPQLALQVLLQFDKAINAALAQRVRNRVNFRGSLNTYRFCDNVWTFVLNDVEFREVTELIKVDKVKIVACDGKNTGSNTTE
active: [6] -0.357
inactive: IRAK-1-4 Inhibitor I 0.013 | ibrutinib -0.028 | [1] -0.002 | ralimetinib -0.078 | [2] -0.026 | [3] 0.051 | [4] -0.019 | pinometostat -0.064 | [5] 0.016 | [7] 0.009 | [8] -0.029 | [9] 0.052 | [10] 0.03 | Nexturastat A -0.091 | vemurafenib -0.083 | [11] -0.017 | [12] -0.053 | givinostat -0.044 | barasertib 0.007

IFRD2 isoform 2 (UniProt Q12894)
active: [6] -1.69
inactive: IRAK-1-4 Inhibitor I 0.141 | ibrutinib 0.063 | [1] 0.369 | ralimetinib -0.045 | [2] 0.013 | [3] 0.07 | [4] 0.019 | pinometostat 0.144 | [5] -0.116 | [7] 0.093 | [8] 0.035 | [9] -0.129 | [10] -0.13 | Nexturastat A 0.055 | vemurafenib -0.043 | [11] 0.062 | [12] -0.225 | givinostat -0.2 | barasertib -0.142

FIS1 (UniProt Q9Y3D6)
UniProt Q9Y3D6, sequence (Q9Y3D6 whole entry, looked up): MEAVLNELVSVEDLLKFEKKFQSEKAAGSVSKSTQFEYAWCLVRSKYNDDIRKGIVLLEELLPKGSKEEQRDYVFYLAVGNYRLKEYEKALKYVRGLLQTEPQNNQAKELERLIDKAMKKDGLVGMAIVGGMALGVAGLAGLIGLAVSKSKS
inactive: IRAK-1-4 Inhibitor I 0.029 | ibrutinib 0.003 | [1] 0.067 | ralimetinib -0.036 | [2] 0.029 | [3] -0.023 | [4] -0.025 | pinometostat -0.074 | [5] 0.004 | [6] -0.031 | [7] -0.024 | [8] 0.006 | [9] 0 | [10] 0 | Nexturastat A -0.018 | vemurafenib 0.048 | [11] -0.046 | [12] -0.009 | givinostat -0.014 | barasertib -0.027

GOPC (UniProt Q9HD26)
inactive: IRAK-1-4 Inhibitor I -0.119 | ibrutinib -0.104 | [1] 0.03 | ralimetinib 0.259 | [2] -0.04 | [3] 0.046 | [4] 0.083 | pinometostat 0.174 | [5] -0.118 | [6] 0.085 | [7] 0.207 | [8] 0.018 | [9] -0.051 | [10] -0.066 | Nexturastat A 0.131 | vemurafenib 0.094 | [11] -0.128 | [12] 0.244 | givinostat 0.152 | barasertib -0.116

FNTA (UniProt P49354)
inactive: IRAK-1-4 Inhibitor I 0.052 | ibrutinib 0.107 | [1] 0.081 | ralimetinib -0.05 | [2] -0.023 | [3] 0.016 | [4] -0.031 | pinometostat -0.018 | [5] -0.023 | [6] -0.074 | [7] -0.035 | [8] -0.009 | [9] 0.048 | [10] -0.011 | Nexturastat A -0.063 | vemurafenib -0.045 | [11] -0.047 | [12] 0.007 | givinostat -0.052 | barasertib 0.007

HIKESHI (UniProt Q53FT3)
UniProt Q53FT3, sequence (Q53FT3 whole entry, looked up): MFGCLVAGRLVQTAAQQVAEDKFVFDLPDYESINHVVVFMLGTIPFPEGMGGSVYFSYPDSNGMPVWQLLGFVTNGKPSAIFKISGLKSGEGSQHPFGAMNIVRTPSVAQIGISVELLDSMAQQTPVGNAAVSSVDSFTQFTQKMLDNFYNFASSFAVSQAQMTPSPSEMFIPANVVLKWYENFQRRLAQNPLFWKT
inactive: IRAK-1-4 Inhibitor I 0.013 | ibrutinib -0.041 | [1] 0.023 | [2] -0.045 | [3] -0.007 | [4] -0.194 | pinometostat 0.062 | [5] -0.043 | [6] 0.061 | [7] -0.138 | [8] -0.051 | [9] 0.003 | [10] -0.011 | Nexturastat A -0.037 | vemurafenib 0.027 | [11] 0.003 | [12] -0.033 | givinostat -0.008 | barasertib 0.011
active: ralimetinib -0.305

H1FX (UniProt Q92522)
UniProt Q92522, sequence (Q92522 whole entry, looked up): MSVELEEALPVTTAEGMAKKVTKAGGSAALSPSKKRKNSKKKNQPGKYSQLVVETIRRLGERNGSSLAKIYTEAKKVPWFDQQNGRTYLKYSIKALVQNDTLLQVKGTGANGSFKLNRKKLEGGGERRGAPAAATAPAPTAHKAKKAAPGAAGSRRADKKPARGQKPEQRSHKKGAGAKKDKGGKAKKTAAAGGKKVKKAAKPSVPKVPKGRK
inactive: IRAK-1-4 Inhibitor I -0.171 | ibrutinib 0.077 | [1] 0.231 | ralimetinib 0.204 | [2] 0.031 | [3] 0.13 | [4] 0.09 | pinometostat 0.246 | [5] 0.02 | [7] 0.081 | [8] -0.059 | [9] -0.106 | [10] -0.222 | Nexturastat A 0.278 | vemurafenib -0.083 | [11] -0.077 | [12] 0.176 | givinostat -0.034 | barasertib -0.129
active: [6] -0.718

GYG1 (UniProt P46976)
UniProt P46976, sequence (P46976 whole entry, looked up): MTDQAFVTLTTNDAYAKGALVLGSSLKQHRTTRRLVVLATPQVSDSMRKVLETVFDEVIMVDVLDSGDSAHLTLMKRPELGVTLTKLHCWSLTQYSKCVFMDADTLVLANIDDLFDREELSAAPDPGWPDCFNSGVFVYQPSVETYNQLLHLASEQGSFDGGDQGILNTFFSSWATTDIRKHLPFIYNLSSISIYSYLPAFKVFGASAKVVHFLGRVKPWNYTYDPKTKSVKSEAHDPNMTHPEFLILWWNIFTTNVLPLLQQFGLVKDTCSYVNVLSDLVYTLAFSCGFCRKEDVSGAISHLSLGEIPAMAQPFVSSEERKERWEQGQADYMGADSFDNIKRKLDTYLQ
inactive: IRAK-1-4 Inhibitor I -0.055 | ibrutinib 0.025 | [1] -0.29 | ralimetinib 0.176 | [2] 0.029 | [3] -0.114 | [4] 0.064 | pinometostat 0.125 | [5] 0.03 | [6] 0.035 | [7] 0.209 | [8] 0.035 | [9] -0.041 | [10] -0.029 | Nexturastat A 0.146 | vemurafenib 0.014 | [11] 0.046 | [12] 0.101 | givinostat 0.027 | barasertib -0.037

HIP1R (UniProt O75146)
UniProt O75146, sequence (O75146 whole entry, looked up): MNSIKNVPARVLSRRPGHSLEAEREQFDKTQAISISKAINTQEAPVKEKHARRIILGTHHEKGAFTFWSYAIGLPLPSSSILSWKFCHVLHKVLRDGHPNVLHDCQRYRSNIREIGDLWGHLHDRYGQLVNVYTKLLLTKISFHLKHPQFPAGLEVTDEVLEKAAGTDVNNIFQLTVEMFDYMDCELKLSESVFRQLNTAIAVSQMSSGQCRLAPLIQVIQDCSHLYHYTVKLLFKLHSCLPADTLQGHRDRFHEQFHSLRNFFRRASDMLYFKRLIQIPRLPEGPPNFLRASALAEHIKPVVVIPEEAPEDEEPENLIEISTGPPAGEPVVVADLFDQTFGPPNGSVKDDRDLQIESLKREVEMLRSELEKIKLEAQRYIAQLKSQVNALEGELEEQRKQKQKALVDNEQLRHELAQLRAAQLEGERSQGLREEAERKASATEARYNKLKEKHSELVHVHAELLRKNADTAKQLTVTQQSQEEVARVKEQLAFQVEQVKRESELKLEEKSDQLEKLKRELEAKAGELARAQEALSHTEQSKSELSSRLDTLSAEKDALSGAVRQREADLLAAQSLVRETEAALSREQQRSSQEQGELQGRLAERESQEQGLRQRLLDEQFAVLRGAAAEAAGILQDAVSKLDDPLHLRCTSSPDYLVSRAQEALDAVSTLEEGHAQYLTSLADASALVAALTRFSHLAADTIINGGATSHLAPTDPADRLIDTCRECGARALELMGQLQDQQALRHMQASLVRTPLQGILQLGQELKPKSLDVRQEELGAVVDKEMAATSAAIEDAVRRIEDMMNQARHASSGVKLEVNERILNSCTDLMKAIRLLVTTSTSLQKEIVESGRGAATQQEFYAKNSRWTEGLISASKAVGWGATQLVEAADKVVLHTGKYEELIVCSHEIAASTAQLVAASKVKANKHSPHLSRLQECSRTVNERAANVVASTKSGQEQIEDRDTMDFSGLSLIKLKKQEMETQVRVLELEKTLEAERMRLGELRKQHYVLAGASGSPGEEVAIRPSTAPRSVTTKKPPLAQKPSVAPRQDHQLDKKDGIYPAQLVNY
inactive: IRAK-1-4 Inhibitor I 0.029 | ibrutinib -0.027 | [1] -0.022 | ralimetinib 0.01 | [2] -0.034 | [3] -0.059 | [4] -0.003 | pinometostat 0 | [5] -0.004 | [6] 0.138 | [7] -0.028 | [8] -0.053 | [9] 0.003 | [10] -0.002 | Nexturastat A -0.047 | vemurafenib -0.026 | [11] 0.036 | [12] -0.006 | givinostat 0.059 | barasertib 0.041

HAT1 (UniProt O14929)
UniProt O14929, sequence (O14929 whole entry, looked up): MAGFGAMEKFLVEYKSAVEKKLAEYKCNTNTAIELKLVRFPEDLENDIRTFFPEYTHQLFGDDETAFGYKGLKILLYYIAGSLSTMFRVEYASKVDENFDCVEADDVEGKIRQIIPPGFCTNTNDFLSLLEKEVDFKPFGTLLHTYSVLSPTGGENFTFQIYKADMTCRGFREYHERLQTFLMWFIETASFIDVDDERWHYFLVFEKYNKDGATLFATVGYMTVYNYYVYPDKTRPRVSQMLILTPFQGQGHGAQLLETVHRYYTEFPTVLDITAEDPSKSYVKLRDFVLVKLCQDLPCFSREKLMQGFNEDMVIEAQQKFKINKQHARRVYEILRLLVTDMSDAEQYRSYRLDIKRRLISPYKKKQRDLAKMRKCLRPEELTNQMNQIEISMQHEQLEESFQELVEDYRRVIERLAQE
inactive: IRAK-1-4 Inhibitor I 0.027 | ibrutinib -0.009 | [1] -0.109 | ralimetinib -0.003 | [2] -0.027 | [3] 0.006 | [4] -0.022 | pinometostat -0.048 | [5] -0.013 | [6] -0.03 | [7] 0.042 | [8] -0.037 | [9] 0.008 | [10] 0.095 | Nexturastat A -0.034 | vemurafenib 0.087 | [11] 0.013 | [12] 0.007 | givinostat 0.005 | barasertib 0.025
